Experimental findings from PubChem BioAssay (NCATS) are described below.

A number with no mark means an inactive call. Records with an inconclusive call do not appear. Active and inactive are the calls of the source. Unless noted, calls follow the shape of the dose curve; as a rule, active = well fitted curve in the direction sought with a large enough effect; inconclusive = small, poorly fitted or top-dose-only effect, or another doubt; inactive = no such curve, though single readings can be large; an effect the other way counts as inactive or inconclusive.

The target of experiment [1] is Cytochrome P450 1A2 (Homo sapiens) (UniProt P05177). Kind of experiment: p450-cyp1a2 (AID 410; calls by dose curve; also: potency is read from the fitted curve at half-maximal effect). The following applies: recombinant CYP1A2, luciferin-ME demethylation, luminescence; series mostly up to 57 µM. In a few lines: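 Human CYP1A2 (20nM) demethylated Luciferin-ME at its Km (100uM) in 100mM KPO4. After 10 min compound preincubation, NADPH regeneration ran the reaction 60 min at room temperature. Luciferin was read by luminescence, normalized to 57 uM furafylline.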
Cytochrome P450 1A2 (Homo sapiens), sequence (P05177 whole entry, looked up): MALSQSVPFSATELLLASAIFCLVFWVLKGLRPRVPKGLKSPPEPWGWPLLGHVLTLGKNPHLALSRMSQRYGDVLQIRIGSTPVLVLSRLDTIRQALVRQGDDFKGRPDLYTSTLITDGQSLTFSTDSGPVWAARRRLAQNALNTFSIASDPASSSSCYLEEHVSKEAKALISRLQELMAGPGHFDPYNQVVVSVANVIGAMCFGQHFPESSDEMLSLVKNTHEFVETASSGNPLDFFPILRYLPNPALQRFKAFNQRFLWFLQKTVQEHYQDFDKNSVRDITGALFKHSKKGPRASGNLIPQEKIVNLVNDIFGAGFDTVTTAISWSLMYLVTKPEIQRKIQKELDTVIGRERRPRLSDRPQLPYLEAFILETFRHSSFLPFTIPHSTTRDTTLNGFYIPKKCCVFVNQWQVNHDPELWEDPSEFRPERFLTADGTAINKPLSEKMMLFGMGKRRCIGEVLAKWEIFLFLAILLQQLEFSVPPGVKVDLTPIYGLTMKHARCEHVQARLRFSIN

The target of experiment [2] is Glucocorticoid receptor (Homo sapiens) (UniProt P04150). Kind of experiment: GR-EFC Redistribution (AID 451; calls by dose curve; also: potency is read from the fitted curve at half-maximal effect). The following applies: CHO-K1 GR-EFC translocation, beta-gal luminescence, 2 h. In a few lines: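 Translocation of GR-ED fusion to nuclear EA restores b-gal, read by luminescence after 1 h room-temperature detection. Engineered CHO-K1 biosensor cells, 1,000/well, exposed 2 h at 37 C to titrations up to 46 uM final.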
Glucocorticoid receptor (Homo sapiens), sequence (P04150 whole entry, looked up, the tested form may be a part): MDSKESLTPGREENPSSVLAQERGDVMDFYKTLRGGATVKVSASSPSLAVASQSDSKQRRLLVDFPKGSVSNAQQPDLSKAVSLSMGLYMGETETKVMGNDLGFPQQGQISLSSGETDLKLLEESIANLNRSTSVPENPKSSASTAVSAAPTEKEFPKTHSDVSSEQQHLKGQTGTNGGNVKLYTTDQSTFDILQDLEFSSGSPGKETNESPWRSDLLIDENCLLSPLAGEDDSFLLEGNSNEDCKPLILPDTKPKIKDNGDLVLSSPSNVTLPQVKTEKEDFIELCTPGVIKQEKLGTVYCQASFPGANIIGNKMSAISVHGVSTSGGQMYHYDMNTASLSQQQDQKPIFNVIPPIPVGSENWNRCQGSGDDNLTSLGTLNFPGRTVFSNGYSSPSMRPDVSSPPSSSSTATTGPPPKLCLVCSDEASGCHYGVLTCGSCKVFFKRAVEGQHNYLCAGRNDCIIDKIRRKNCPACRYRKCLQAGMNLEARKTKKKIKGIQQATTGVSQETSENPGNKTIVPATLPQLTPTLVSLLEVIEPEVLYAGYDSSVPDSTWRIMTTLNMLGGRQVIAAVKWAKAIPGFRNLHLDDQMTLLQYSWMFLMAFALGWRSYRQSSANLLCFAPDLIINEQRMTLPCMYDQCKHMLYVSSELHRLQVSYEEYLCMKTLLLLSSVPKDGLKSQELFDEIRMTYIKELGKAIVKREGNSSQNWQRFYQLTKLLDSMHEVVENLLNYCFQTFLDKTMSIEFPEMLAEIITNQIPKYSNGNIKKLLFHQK

The target in experiment [3] is 3',5'-cyclic-AMP phosphodiesterase 4B (Homo sapiens) (UniProt Q07343). Kind of experiment: qHTS Assay for Inhibitors of PDE-IV (AID 607; active = well fitted activation curve with a large enough effect in the main read-out, with a control signal flat, not every such curve was filed as active). The following applies: HEK293 ACTOne CNG channel cells, membrane potential fluorescence; series mostly up to 22.9 µM. In a few lines: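 The readout is membrane depolarisation from a cAMP-sensing CNG channel, detected with a potential dye at ex 535/em 590. Cells were HEK293-derived (endogenous PDE-IV) at 1000 cells/well, titrated up to 22.9 uM final.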
3',5'-cyclic-AMP phosphodiesterase 4B (Homo sapiens), sequence (Q07343 whole entry, looked up): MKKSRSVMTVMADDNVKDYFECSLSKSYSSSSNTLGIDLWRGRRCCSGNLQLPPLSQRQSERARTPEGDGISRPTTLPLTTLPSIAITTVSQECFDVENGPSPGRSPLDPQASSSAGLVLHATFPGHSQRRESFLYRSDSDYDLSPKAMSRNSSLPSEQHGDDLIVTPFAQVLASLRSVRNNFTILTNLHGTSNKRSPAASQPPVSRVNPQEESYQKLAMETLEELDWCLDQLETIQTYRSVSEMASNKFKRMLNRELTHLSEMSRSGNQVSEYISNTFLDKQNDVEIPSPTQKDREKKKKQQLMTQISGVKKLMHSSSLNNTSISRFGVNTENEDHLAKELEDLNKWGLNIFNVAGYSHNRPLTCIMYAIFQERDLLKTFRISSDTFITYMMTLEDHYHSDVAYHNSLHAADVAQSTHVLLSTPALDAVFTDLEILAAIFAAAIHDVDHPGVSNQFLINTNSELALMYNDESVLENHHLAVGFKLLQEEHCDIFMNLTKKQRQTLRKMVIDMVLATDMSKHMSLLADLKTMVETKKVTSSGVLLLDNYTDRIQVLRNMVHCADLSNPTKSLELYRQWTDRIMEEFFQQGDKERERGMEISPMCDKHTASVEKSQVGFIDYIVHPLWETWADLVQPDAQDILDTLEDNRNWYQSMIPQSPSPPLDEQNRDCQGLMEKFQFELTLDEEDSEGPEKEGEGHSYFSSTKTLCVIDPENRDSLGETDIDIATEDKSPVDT

The target in experiment [4] is Cytochrome P450 2C9 (Homo sapiens) (UniProt P11712). Nature of the experiment: qHTS Assay for Inhibitors and Substrates of Cytochrome P450 2C9 (AID 883). Also: nearly all actives have a fitted effect of over 60% in size. Also: potency is read from the fitted curve at half-maximal effect. The note with it: recombinant CYP2C9, luciferin-H luminescence, 60 min; series mostly up to 57.1 µM. In a few lines: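 Luminescent read-out of deoxyluciferin hydroxylation, normalized to 57uM sulphaphenazole (AC100). Reaction: 10nM enzyme, 100uM Luciferin-H (equal to KM), 25mM KPO4, 10 min compound preincubation, then 60 min with NADPH regeneration, both at 37C.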
Cytochrome P450 2C9 (Homo sapiens), sequence (P11712 whole entry, looked up): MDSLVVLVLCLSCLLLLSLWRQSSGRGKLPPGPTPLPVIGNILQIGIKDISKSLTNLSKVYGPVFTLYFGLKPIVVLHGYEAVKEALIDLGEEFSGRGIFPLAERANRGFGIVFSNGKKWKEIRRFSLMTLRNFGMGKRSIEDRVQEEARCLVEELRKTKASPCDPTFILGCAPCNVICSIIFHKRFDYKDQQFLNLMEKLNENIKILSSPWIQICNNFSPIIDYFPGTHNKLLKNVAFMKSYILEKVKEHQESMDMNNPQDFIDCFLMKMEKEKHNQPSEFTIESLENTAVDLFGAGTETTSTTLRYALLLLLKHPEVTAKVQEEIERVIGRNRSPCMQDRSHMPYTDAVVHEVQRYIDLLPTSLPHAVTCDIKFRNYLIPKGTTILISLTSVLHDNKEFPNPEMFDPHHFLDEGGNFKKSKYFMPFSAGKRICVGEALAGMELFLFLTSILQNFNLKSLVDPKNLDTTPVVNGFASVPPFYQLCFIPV
Background: In qHTS, concentration-response curves come from the screen itself.

For experiment [5], the target named is Cytochrome P450 2D6 (Homo sapiens) (UniProt P10635). Nature of the experiment: qHTS Assay for Inhibitors and Substrates of Cytochrome P450 2D6 (AID 891). Also: nearly all actives have a fitted effect of over 60% in size. Also: potency is read from the fitted curve at half-maximal effect. The following applies: recombinant CYP2D6, luciferin-ME EGE luminescence; series mostly up to 57.1 µM. In a few lines:
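Human CYP2D6 (5 nM) with 30 uM Luciferin-ME EGE (at Km) in 100 mM KPO4, compound preincubated 10 min, then NADPH regeneration system for 60 min at room temperature. Luciferin read by luminescence; normalized to 1.43 uM quinidine.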

Experiment [6] has as its target Cytochrome P450 2C19 (Homo sapiens) (UniProt P33261). Kind of experiment: qHTS Assay for Inhibitors and Substrates of Cytochrome P450 2C19 (AID 899). Also: nearly all actives have a fitted effect of over 60% in size. Also: potency is read from the fitted curve at half-maximal effect. The note with it: recombinant CYP2C19, luciferin-H EGE luminescence; series mostly up to 57.1 µM. In a few lines:
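Luminescence readout of luciferin formed from 10uM Luciferin-H EGE (KM level) by 5 nM CYP2C19 in 50mM KPO4. 60 min NADPH-driven reaction at 37C after 10 min compound preincubation; data scaled to 57uM ketoconazole inhibition.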

Experiment [7] has as its target Mitogen-activated protein kinase 10 (Mus musculus) (UniProt Q61831). Nature of the experiment: JNK3 AlphaScreen Assay (AID 530; active = well fitted curve in either direction with a large enough effect, not every such curve was filed as active;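 also: kinase came from lysate of stimulated human HepG2 cells; signal reports phosphorylation of biotinylated GST-cJun 1-79 at Ser73 with 10 µM ATP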). The following applies: JNK3 lysate, c-Jun phosphorylation; series mostly up to 57.1 µM. The method in brief: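 Room-temperature AlphaScreen kinase assay; pre-activated HepG2 lysate as JNK3 source, biotin-GST-cJun(1-79) substrate, 10 uM ATP, compound 15 min preincubation.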

The target in experiment [8] is Cytochrome P450 3A4 (Homo sapiens) (UniProt P08684). Nature of the experiment: qHTS Assay for Inhibitors and Substrates of Cytochrome P450 3A4 (AID 884). Also: potency is read from the fitted curve at half-maximal effect; nearly all actives have a fitted effect of over 50% in size. The note with it: recombinant CYP3A4, Luciferin-PPXE luminescence; series mostly up to 57.1 µM. The method in brief: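 20 nM human CYP3A4 with 25 uM Luciferin-PPXE (at KM) in 200 mM KPO4, preincubated 10 min with compound; NADPH regeneration started a 60 min RT reaction. Luciferin detected by luminescence, normalized to 57 uM ketoconazole as full inhibition.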
Cytochrome P450 3A4 (Homo sapiens), sequence (P08684 whole entry, looked up): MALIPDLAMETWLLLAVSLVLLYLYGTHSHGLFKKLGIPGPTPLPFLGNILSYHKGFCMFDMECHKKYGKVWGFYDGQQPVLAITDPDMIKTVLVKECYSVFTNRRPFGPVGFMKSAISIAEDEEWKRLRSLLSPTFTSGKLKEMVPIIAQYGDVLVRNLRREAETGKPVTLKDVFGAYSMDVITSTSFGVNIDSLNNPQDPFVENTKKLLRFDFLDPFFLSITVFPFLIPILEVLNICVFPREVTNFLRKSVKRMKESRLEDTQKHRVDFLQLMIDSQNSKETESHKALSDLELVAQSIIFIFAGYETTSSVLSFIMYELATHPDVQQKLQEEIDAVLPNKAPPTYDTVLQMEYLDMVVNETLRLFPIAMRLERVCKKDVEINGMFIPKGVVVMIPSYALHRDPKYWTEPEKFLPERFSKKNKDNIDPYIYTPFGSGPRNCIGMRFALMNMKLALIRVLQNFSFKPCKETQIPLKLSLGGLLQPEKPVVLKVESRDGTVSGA

Experiment [9] has the same target. Nature of the experiment: qHTS Assay for Activators of Cytochrome P450 3A4 (AID 885). Also: nearly all actives have a fitted effect of over 65% in size. The following applies: recombinant CYP3A4, Luciferin-PPXE luminescence, 60 min; series mostly up to 57.1 µM. In a few lines:
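Steps: enzyme/substrate mix dispensed; compound added, 10 min RT; NADPH regeneration solution added, 60 min RT; luciferin detection buffer stops reaction; 20 min later luminescence measured.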

Cytochrome P450 2D6 (Homo sapiens), sequence (P10635 whole entry, looked up): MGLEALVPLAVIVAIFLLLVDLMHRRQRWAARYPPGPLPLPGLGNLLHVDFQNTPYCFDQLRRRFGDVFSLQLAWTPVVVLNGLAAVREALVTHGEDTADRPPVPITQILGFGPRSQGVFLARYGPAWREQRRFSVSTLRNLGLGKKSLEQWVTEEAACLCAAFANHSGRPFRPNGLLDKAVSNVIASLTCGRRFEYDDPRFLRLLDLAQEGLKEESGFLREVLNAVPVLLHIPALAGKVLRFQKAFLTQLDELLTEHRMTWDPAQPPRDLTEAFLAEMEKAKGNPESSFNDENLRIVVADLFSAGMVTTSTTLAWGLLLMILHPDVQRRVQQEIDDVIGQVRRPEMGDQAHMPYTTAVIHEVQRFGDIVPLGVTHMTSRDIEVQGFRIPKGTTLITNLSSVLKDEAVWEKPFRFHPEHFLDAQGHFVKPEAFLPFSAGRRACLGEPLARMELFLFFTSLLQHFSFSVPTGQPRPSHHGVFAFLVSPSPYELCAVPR
Cytochrome P450 2C19 (Homo sapiens), sequence (P33261 whole entry, looked up): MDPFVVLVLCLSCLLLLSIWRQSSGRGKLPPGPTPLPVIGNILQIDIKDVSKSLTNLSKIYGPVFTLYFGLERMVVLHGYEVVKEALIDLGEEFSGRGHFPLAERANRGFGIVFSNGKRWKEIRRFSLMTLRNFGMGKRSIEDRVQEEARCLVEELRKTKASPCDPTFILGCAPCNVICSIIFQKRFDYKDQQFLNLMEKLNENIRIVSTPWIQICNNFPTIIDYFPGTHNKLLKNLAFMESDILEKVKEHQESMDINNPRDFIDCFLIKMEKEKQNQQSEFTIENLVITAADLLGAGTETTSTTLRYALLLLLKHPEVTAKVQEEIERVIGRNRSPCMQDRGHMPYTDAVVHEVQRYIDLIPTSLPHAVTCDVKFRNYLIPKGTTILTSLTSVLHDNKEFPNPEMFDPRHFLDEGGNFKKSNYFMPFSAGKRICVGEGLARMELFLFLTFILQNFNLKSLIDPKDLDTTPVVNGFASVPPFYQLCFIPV

As for `CC(C)C[C@@H](CC(=O)N[C@@H](CCCN)CC(=O)N[C@@H]1CCNC[C@H]1C(=O)N[C@H](CC(=O)N[C@@H](CCC(=O)O)CC(=O)O)Cc1c[nH]c2ccccc12)NC(=O)[C@@H]1CNCC[C@H]1N`, the Potency result in experiment [1], in experiment [3], in experiment [4], in experiment [5] and in experiment [6] was “inactive” in each case. In addition, the Potency in experiment [2] is greater than 46 µM.
In the case of `CC(C)C[C@@H](CC(=O)N[C@@H](CCC(=O)O)CC(=O)O)NC(=O)[C@@H]1CNCC[C@H]1NC(=O)C[C@@H](NC(=O)C[C@H](CO)NC(=O)[C@@H]1CNCC[C@H]1N)C(C)C`, the Potency entry in experiment [1], in experiment [3] and in experiment [5] was “inactive” each time. In experiment [2], the Potency is greater than 46 µM.
For the compound `COC(=O)[C@@]1(Cc2ccc(F)cc2)[C@H]2c3cc(C(=O)N(C)C)n(Cc4ccc(Cl)c(C(F)(F)F)c4)c3C[C@H]2CN1C(=O)c1ccccc1`, the Potency is 15.8 µM (active) in experiment [1], 3.98 µM (active) in experiment [4] and 2 µM (active) in [8]. For the same compound, the Potency result in experiment [7], in [3] and in experiment [9] was “inactive” each time.
As to `COC(=O)[C@@]1(Cc2ccc(OC)cc2)[C@H]2c3cc(C(=O)N4CCCC4)n(CCc4c[nH]c5ccc(OC)cc45)c3C[C@H]2CN1C(=O)c1ccccc1`, the Potency in experiment [1] was 10 µM (active). Besides, the Potency entry in experiment [7] and in experiment [3] was “inactive” in each case.
Turning to `C[C@@]1(C(NC(=O)Cc2ccc(C(F)(F)F)cc2)c2ccc(-c3ccccc3)cc2)C[C@H]1C1CCCCC1` (some centres not stated), the Potency result in experiment [1], in experiment [7] and in experiment [3] was “inactive” in each case.
`O=C(Nc1ccc2ccccc2c1)[C@@H]1C[C@H]1[C@@H](NP(=O)(c1ccccc1)c1ccccc1)c1ccccc1`: the Potency in experiment [1] is 20 µM (active). Further, the Potency entry in [7] and in experiment [3] was “inactive” each time.
With `C[C@@H](C(=O)Nc1ccc2ccccc2c1)[C@@H]1C[C@@]1(C)[C@@H](NS(=O)(=O)c1ccc(-c2ccccc2)cc1)c1ccccc1`, in experiment [1], the Potency was 12.6 µM (active). Also, the Potency result in experiment [7] and in experiment [3] was “inactive” each time.
For the compound `COC(=O)[C@@]1(Cc2ccc(F)cc2)[C@H]2c3cc(C(=O)N4CCCC4)n(Cc4ccc(OC(F)(F)F)cc4)c3C[C@H]2CN1C(=O)c1ccccc1`, the Potency result in experiment [1], in [7], in experiment [3] and in [9] was “inactive” throughout. In addition, the results for the Potency in [4] and in experiment [8] were 6.31 µM (active) and 2.51 µM (active), respectively.
Regarding `COC(=O)[C@@]1(Cc2ccc(OC)cc2)[C@H]2c3cc(C(=O)N4CCCC4)n(CCc4c[nH]c5ccc(O)cc45)c3C[C@H]2CN1C(=O)c1ccccc1`, the Potency result in experiment [1], in [7], in [3] and in experiment [9] was “inactive” throughout. For the same compound, the Potency in [4] was 3.16 µM (active); in experiment [8], 1.58 µM (active).
As to `COC(=O)N[C@H](c1ccccc1)[C@@]1(C)C[C@@H]1[C@@H](C)C(=O)Nc1ccc2ccccc2c1`, the Potency in experiment [1] was 12.6 µM (active); in [4], 3.98 µM (active); in experiment [8] it was 0.199 µM (active); in [5] it was 0.0316 µM (active); in experiment [6], 3.16 µM (active). The Potency result in [7], in [3] and in experiment [9] was “inactive” throughout.
For the compound `CCC#CCOCC(=O)Nc1ccccc1`, the Potency in [1] is 25.1 µM (active). For the same compound, the Potency entry in [7] and in experiment [3] was “inactive” throughout.
For `CC(=O)N1CC2(CC2)CC1c1ccccc1` (configuration not stated), the Potency result in [1], in [7] and in [3] was “inactive” throughout.
Consider `COC(=O)[C@@]1(Cc2ccccc2)[C@H]2c3cc(C(=O)N4CCCC4)n(Cc4ccc(OC)c(OC)c4)c3C[C@H]2CN1C(=O)c1ccccc1`, for which the Potency result in [1], in experiment [7], in experiment [3] and in experiment [9] was “inactive” in each case. In addition, the Potency in experiment [4] and in [8] was 1.26 µM (active) in each case.
In the case of `CC(Cc1ccccc1)C(=O)NCc1ccccn1` (configuration not stated), in experiment [1], the Potency was 15.8 µM (active). Further, the Potency entry in [7] and in [3] was “inactive” in each case.
As to `COC(=O)[C@@]1(Cc2ccc(OC)cc2)[C@H]2c3cc(C(=O)N4CCCC4)n(Cc4c(CO)[nH]cc(C)c4=O)c3C[C@H]2CN1C(=O)c1ccccc1`, in experiment [1], the Potency was 25.1 µM (active). Also, the Potency entry in experiment [7] and in experiment [3] was “inactive” in each case.
Consider `COC(=O)[C@@]1(Cc2ccc(F)cc2)[C@H]2c3cc(C(=O)N4CCCC4)n(CCF)c3C[C@H]2CN1C(=O)c1ccccc1`, for which the Potency in [1] is 15.8 µM (active). Besides, the Potency result in [7] and in experiment [3] was “inactive” each time.
Take `COC(=O)[C@@]1(Cc2ccc(F)cc2)[C@H]2c3cc(C(=O)N(C)C)n(C)c3C[C@H]2CN1C(=O)c1ccccc1`: the Potency in experiment [1] is 31.6 µM (active). Besides, the Potency entry in experiment [7] and in experiment [3] was “inactive” in each case.
